# Results as given in ChEMBL document CHEMBL5606460, “ASAP - DENV-2 NS2B-NS3 protease fluorescence single point” (2024).
# The campaign covered roughly 2,000 compounds. About 110 (5.5%) showed an effect of 50% or more. Only a selection was taken, and strong results are over-represented in it overall.
# Biological target: Genome polyprotein (dengue virus type 2) (UniProt P29990)
# [1] = Thailand/16681/1984, Concentration 25.0 uM, Number of replicates 1.0
smiles,measurement,setting,value
CC(C)(CO)NC(=O)c1cc(Cl)cc(NS(=O)(=O)c2ccccc2)c1,inhibition,"Thailand/16681/1984, Concentration 49.5 uM, Number of replicates 2.0, Standard deviation 0.43077113751226487 %",-5.72%
same,inhibition,"Thailand/16681/1984, Concentration 99.01 uM, Number of replicates 2.0, Standard deviation 0.028975789763845603 %",-4.57%
same,inhibition,"Thailand/16681/1984, Concentration 198.0 uM, Number of replicates 2.0, Standard deviation 1.4999717780869397 %",-2.99%
O=Cc1ccc(N2CCC(C(=O)NCc3cc(C(F)(F)F)ccc3C(F)(F)F)CC2)cc1,inhibition,[1],1.04%
Cn1cnc2[nH]c(C(=O)N3CC[C@H](c4c[nH]c5ccccc45)C3)cc21,inhibition,"Thailand/16681/1984, Concentration 49.5 uM, Number of replicates 2.0, Standard deviation 2.003876801484884 %",-2.49%
same,inhibition,"Thailand/16681/1984, Concentration 99.01 uM, Number of replicates 2.0, Standard deviation 1.2772748269322285 %",-1.94%
same,inhibition,"Thailand/16681/1984, Concentration 198.0 uM, Number of replicates 2.0, Standard deviation 1.685869304282425 %",-0.105%
O=Cc1ccc(N2CCC(C(=O)Nc3cc(Cl)cc(Cl)c3O)CC2)cc1,inhibition,[1],98.2%
O=Cc1ccc(N2CCC(C(=O)Nc3ccc([N+](=O)[O-])cc3Cl)CC2)cc1,inhibition,[1],23.5%
O=Cc1ccc(N2CCC(C(=O)Nc3cc(Cl)c(O)c(Cl)c3)CC2)cc1,inhibition,[1],100%
O=Cc1ccc(N2CCC(C(=O)Nc3ccc(Cl)c(Cl)c3)CC2)cc1,inhibition,[1],11.8%
O=Cc1ccc(N2CCC(C(=O)Nc3cc(Cl)ccc3Br)CC2)cc1,inhibition,[1],13.8%
O=Cc1ccc(N2CCC(C(=O)Nc3c(Cl)cc(Cl)cc3Br)CC2)cc1,inhibition,[1],13.4%
O=Cc1ccc(N2CCC(C(=O)Nc3cc(Cl)cc([N+](=O)[O-])c3O)CC2)cc1,inhibition,[1],90.5%
O=Cc1ccc(N2CCC(C(=O)Nc3ccc(O)cc3[N+](=O)[O-])CC2)cc1,inhibition,[1],24.5%
O=Cc1ccc(N2CCC(C(=O)Nc3cc(Cl)c(F)c(Cl)c3)CC2)cc1,inhibition,[1],13.1%
c1cnc2c(C3CCN(Cc4cnn5ccccc45)CC3)c[nH]c2c1,inhibition,"Thailand/16681/1984, Concentration 49.5 uM, Number of replicates 2.0, Standard deviation 1.316281988110152 %",-4.72%
same,inhibition,"Thailand/16681/1984, Concentration 99.01 uM, Number of replicates 2.0, Standard deviation 2.2605015442223797 %",-3.44%
same,inhibition,"Thailand/16681/1984, Concentration 198.0 uM, Number of replicates 2.0, Standard deviation 0.9691516929362414 %",-2.08%
O=Cc1ccc(N2CCC(C(=O)N3CCN(C(=O)Cc4ccccc4)CC3)CC2)cc1,inhibition,[1],12.3%
CN(C)C1(CNC(=O)C2CCN(c3ccc(C=O)cc3)CC2)CCOCC1,inhibition,[1],12.1%
NCc1ncc(C(=O)Nc2ccccc2N2CCC(CO)CC2)c(C(F)(F)F)n1,inhibition,"Thailand/16681/1984, Concentration 49.5 uM, Number of replicates 2.0, Standard deviation 1.1543273279104322 %",2.58%
same,inhibition,"Thailand/16681/1984, Concentration 99.01 uM, Number of replicates 2.0, Standard deviation 0.2964400275887672 %",4.99%
same,inhibition,"Thailand/16681/1984, Concentration 198.0 uM, Number of replicates 2.0, Standard deviation 0.14686490832106133 %",6.91%
NCc1cccc(NC(=O)[C@H]2CN(C(=O)OCc3ccccc3)CC23CCOCC3)c1,inhibition,"Thailand/16681/1984, Concentration 49.5 uM, Number of replicates 2.0, Standard deviation 3.4820905640560142 %",-2.83%
same,inhibition,"Thailand/16681/1984, Concentration 99.01 uM, Number of replicates 2.0, Standard deviation 3.010767204046265 %",-1.08%
same,inhibition,"Thailand/16681/1984, Concentration 198.0 uM, Number of replicates 2.0, Standard deviation 2.6769829613344203 %",-0.776%
O=Cc1ccc(N2CCC(C(=O)Nc3ccc(OC(F)(F)F)cc3Cl)CC2)cc1,inhibition,[1],13.6%
COc1cc(COc2cncnc2)nc(N2CCNCC2)n1,inhibition,"Thailand/16681/1984, Concentration 49.5 uM, Number of replicates 2.0, Standard deviation 3.306986633712837 %",-2.35%
same,inhibition,"Thailand/16681/1984, Concentration 99.01 uM, Number of replicates 2.0, Standard deviation 2.7720530174645646 %",-0.505%
same,inhibition,"Thailand/16681/1984, Concentration 198.0 uM, Number of replicates 2.0, Standard deviation 2.4477408574870583 %",0.524%
O=C(NCc1cocn1)c1cc(Cl)ccc1NS(=O)(=O)c1ccc(Oc2ccccc2Cl)cc1,inhibition,"Thailand/16681/1984, Concentration 49.5 uM, Number of replicates 2.0, Standard deviation 0.2927162692291327 %",78.5%
same,inhibition,"Thailand/16681/1984, Concentration 99.01 uM, Number of replicates 2.0, Standard deviation 0.11144031356026086 %",70.2%
same,inhibition,"Thailand/16681/1984, Concentration 198.0 uM, Number of replicates 2.0, Standard deviation 0.4940824474713894 %",60.8%
O=C(NCc1c[nH]nn1)c1cc(Cl)ccc1NS(=O)(=O)c1ccc(Oc2ccccc2Cl)cc1,inhibition,"Thailand/16681/1984, Concentration 49.5 uM, Number of replicates 2.0, Standard deviation 0.023138282657692737 %",75.2%
same,inhibition,"Thailand/16681/1984, Concentration 99.01 uM, Number of replicates 2.0, Standard deviation 0.008898717007196123 %",63.2%
same,inhibition,"Thailand/16681/1984, Concentration 198.0 uM, Number of replicates 2.0, Standard deviation 0.06140627240643217 %",36.5%
Cc1ccc(CNC(=O)c2cc(Cl)ccc2NS(=O)(=O)c2ccc(Oc3ccccc3Cl)cc2)s1,inhibition,"Thailand/16681/1984, Concentration 49.5 uM, Number of replicates 2.0, Standard deviation 0.032039697063193553 %",83.2%
same,inhibition,"Thailand/16681/1984, Concentration 99.01 uM, Number of replicates 2.0, Standard deviation 0.20602188771616411 %",78.6%
same,inhibition,"Thailand/16681/1984, Concentration 198.0 uM, Number of replicates 2.0, Standard deviation 0.539307027447943 %",69.5%
COc1cccc(Cn2cc(C3CCNCC3)c(C)n2)n1,inhibition,"Thailand/16681/1984, Concentration 49.5 uM, Number of replicates 2.0, Standard deviation 0.5897033629115713 %",-3.33%
same,inhibition,"Thailand/16681/1984, Concentration 99.01 uM, Number of replicates 2.0, Standard deviation 0.7206939136220955 %",-3.64%
same,inhibition,"Thailand/16681/1984, Concentration 198.0 uM, Number of replicates 2.0, Standard deviation 2.0772079346215944 %",-3.79%
CCCCCC(=O)N[C@H](C(=O)N1CCC[C@@H](N)C1)c1ccc(OCc2ccccc2)cc1,inhibition,"Thailand/16681/1984, Concentration 49.5 uM, Number of replicates 2.0, Standard deviation 1.275572557867722 %",-0.123%
same,inhibition,"Thailand/16681/1984, Concentration 99.01 uM, Number of replicates 2.0, Standard deviation 1.3300520589416613 %",0.674%
same,inhibition,"Thailand/16681/1984, Concentration 198.0 uM, Number of replicates 2.0, Standard deviation 1.6287502093065211 %",2.04%
O=Cc1ccc(N2CCC(C(=O)NCCc3cccc4ccccc34)CC2)cc1,inhibition,[1],11.1%
Cc1cc(CO)c2cccc(Cc3ccccc3C(=O)NCc3c(C)noc3C)c2n1,inhibition,"Thailand/16681/1984, Concentration 49.95 uM, Number of replicates 2.0, Standard deviation 0.3226747127660098 %",-0.757%
same,inhibition,"Thailand/16681/1984, Concentration 99.9 uM, Number of replicates 2.0, Standard deviation 0.21847019123152348 %",0.39%
COc1ccc(F)c(-c2nn(C)cc2NC(=O)c2ccccc2C(F)(F)F)c1,inhibition,"Thailand/16681/1984, Concentration 49.5 uM, Number of replicates 2.0, Standard deviation 3.583319549695768 %",-2.64%
same,inhibition,"Thailand/16681/1984, Concentration 99.01 uM, Number of replicates 2.0, Standard deviation 4.648656873158677 %",-2.47%
same,inhibition,"Thailand/16681/1984, Concentration 198.0 uM, Number of replicates 2.0, Standard deviation 3.7890463989356435 %",-2.09%
COc1ccc(F)cc1-c1ccccc1C(=O)Nc1cnn(C)c1,inhibition,"Thailand/16681/1984, Concentration 49.5 uM, Number of replicates 2.0, Standard deviation 2.2581672831644526 %",-4.25%
same,inhibition,"Thailand/16681/1984, Concentration 99.01 uM, Number of replicates 2.0, Standard deviation 1.9365380229757554 %",-2.49%
same,inhibition,"Thailand/16681/1984, Concentration 198.0 uM, Number of replicates 2.0, Standard deviation 2.756548372009165 %",-2.95%
Cn1cc(NC(=O)c2ccccc2C(F)(F)F)c(-c2ccc(CO)cc2)n1,inhibition,"Thailand/16681/1984, Concentration 49.5 uM, Number of replicates 2.0, Standard deviation 2.3161186941047496 %",-4.04%
same,inhibition,"Thailand/16681/1984, Concentration 99.01 uM, Number of replicates 2.0, Standard deviation 3.5021876776391307 %",-2.8%
same,inhibition,"Thailand/16681/1984, Concentration 198.0 uM, Number of replicates 2.0, Standard deviation 4.667974048773386 %",-3.05%
